Results on 29 compounds are retold here after PubChem BioAssay (Tox21).

“And” between values parts separate entries of the source, which are not always exact repeats. Identical values can stand only once. Results filed as inconclusive are left out. Where a structure was tested more than once in an assay, its records may differ in their call. The source made the active and inactive calls. Calls come from the whole dose curve; as a rule, active = well fitted inhibition curve with a large enough effect in the repeat runs; inconclusive = weak or mixed curves; inactive = no such curve, though single readings can be large or run the other way.
Potency is the fitted concentration of half-maximal effect.

Cytochrome P450 2C19 (Homo sapiens), sequence (P33261 whole entry, looked up): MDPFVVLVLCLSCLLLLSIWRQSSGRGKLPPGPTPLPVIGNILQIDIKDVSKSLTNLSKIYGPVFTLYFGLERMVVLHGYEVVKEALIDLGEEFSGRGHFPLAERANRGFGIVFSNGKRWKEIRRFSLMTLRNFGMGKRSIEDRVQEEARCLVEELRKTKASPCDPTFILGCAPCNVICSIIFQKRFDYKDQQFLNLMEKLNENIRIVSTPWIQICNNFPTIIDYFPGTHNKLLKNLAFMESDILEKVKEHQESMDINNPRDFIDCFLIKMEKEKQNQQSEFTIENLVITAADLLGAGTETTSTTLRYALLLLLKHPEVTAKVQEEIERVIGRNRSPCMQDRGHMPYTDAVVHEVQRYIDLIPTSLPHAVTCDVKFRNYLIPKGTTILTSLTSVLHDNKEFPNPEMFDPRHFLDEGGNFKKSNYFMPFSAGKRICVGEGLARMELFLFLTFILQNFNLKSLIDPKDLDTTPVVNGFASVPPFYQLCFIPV

The target of the first experiment is Cytochrome P450 2C19 (Homo sapiens) (UniProt P33261). In words: Cytochrome P450 Family 2 Subfamily C Member 19 (CYP2C19) small molecule antagonists: luciferase reporter qHTS assay (AID 1671197). Note: nearly all actives have a fitted effect of over 65% in size. The conditions noted are these: P450-Glo CYP2C19 enzyme, luciferin luminescence, 1 h; series mostly up to 115 µM. Put shortly:
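Relative luminescence units recorded 20 min after the detection reagent stopped a 1 h, 37C CYP2C19 reaction on proluciferin substrate, which was started by NADPH regeneration following 10 min room-temperature compound preincubation; ketoconazole positive control.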
Regarding `COc1cc(O)c(C(=O)c2ccccc2)cc1S(=O)(=O)O`, the Potency is 78.8 µM (active) and inactive.

For `Oc1cccc(O)c1`, the Potency result is “inactive”.

For `COc1cc2c(c(OC)c1OC)-c1ccc(OC)c(=O)cc1[C@@H](NC(C)=O)CC2`, the Potency entry was “inactive”.

As to `c1ccc2[nH]c(-c3cscn3)nc2c1`, the Potency is 35.8 µM (active) and 71 µM (active) and 34.7 µM (active).

With `CC(O)COc1ccccc1` (stereo not drawn), the Potency result is “inactive”.

On to `CN/C(=C\[N+](=O)[O-])NCCSCc1ccc(CN(C)C)o1`, for which the Potency entry is “inactive”.

With `COCCOCCOC`, the Potency entry is “inactive”.

For the compound `NCCNc1cccc2ccccc12`, the Potency is 31.7 µM (active) and 21.9 µM (active) and 12.3 µM (active).

Take `Cc1c(N(C)C)c(=O)n(-c2ccccc2)n1C`: the Potency was 32.2 µM (active) and inactive.

As to `C1CNCCN1`, the Potency is 82 µM (active) and inactive and 72.1 µM (active).

With `Cc1cnc(NC(=O)C2=C(O)c3ccccc3S(=O)(=O)N2C)s1`, the Potency entry is “inactive”.

For `CCCCOC(=O)CCCCCCCCC(=O)OCCCC`, the Potency entry was “inactive”.

Consider `NC(=O)OCC(COC(N)=O)c1ccccc1`, for which the Potency result was “inactive and 34.7 µM (active)”.

As to `CC(=O)c1ccc(S(=O)(=O)NC(=O)NC2CCCCC2)cc1`, the Potency result was “inactive”.

On to `Cc1cccc(Nc2cc(Cl)nc(SCC(=O)O)n2)c1C`, for which the Potency result is “inactive and 7.76 µM (active)”.

In the case of `COC(=O)c1ccc(O)cc1`, the Potency result is “inactive”.

As to `CCN1CCCC1=O`, the Potency result is “inactive”.

With `O=C1OC(c2ccc(O)cc2)(c2ccc(O)cc2)c2ccccc21`, the Potency is 28.1 µM (active) and 17.8 µM (active) and 11 µM (active).

Take `N[C@@H](Cc1c[nH]c2ccc(O)cc12)C(=O)O`: the Potency result was “inactive”.

As to `O=c1c(-c2ccc(O)cc2)coc2cc(O)cc(O)c12`, the Potency is 55.5 µM (active) and 89.4 µM (active).

For the compound `CC(C)CC(C)CC(O)CC(C)C` (stereo not drawn), the Potency entry is “inactive”.

Regarding `COC1=CC(=O)C[C@@H](C)[C@]12Oc1c(Cl)c(OC)cc(OC)c1C2=O`, the Potency is 70.4 µM (active) and inactive.

On to `Nc1ccc(N=Nc2ccccc2)c(N)n1`, for which the Potency was 20.1 µM (active) and 28.3 µM (active) and 9.77 µM (active).

Regarding `CCCCCCCC(=O)OCC(O)CO` (stereo not drawn), the Potency was 79.6 µM (active).

For the compound `C/C=C/c1ccc(O)c(OC)c1`, the Potency is 7.96 µM (active) and 39.9 µM (active) and 8.71 µM (active).

With `CC(=O)OC/C=C(C)/C=C/C=C(C)/C=C/C1=C(C)CCCC1(C)C`, the Potency was 39 µM (active) and 35.6 µM (active).

Turning to `C[C@]12CC[C@@H]3c4ccc(O)cc4C[C@@H](CCCCCCCCCS(=O)CCCC(F)(F)C(F)(F)F)[C@H]3[C@@H]1CC[C@@H]2O` (stereo partly drawn), the Potency is 7.1 µM (active) and 10.5 µM (active) and 6.92 µM (active).

For `Nc1cccc(N)c1`, the Potency was 56.3 µM (active) and 39.4 µM (active).

For `CCCCCCCCCCCCCC(=O)OC(C)C`, the Potency result was “inactive”.

For the next experiment, the target named is Cytochrome P450 2C9 (Homo sapiens) (UniProt P11712). In words: Cytochrome P450 Family 2 Subfamily C Member 9 (CYP2C9) small molecule antagonists: luciferase reporter qHTS assay (AID 1671198). Note: nearly all actives have a fitted effect of over 50% in size. As to conditions: P450-Glo CYP2C9 enzyme assay, luciferin luminescence; series mostly up to 115 µM. Put shortly: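 Enzyme-substrate mix preincubated with compound 10 min at room temperature; reaction started with NADPH regeneration solution, 1 h 37C. Luminescent luciferin product read after 20 min detection reagent.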
Cytochrome P450 2C9 (Homo sapiens), sequence (P11712 whole entry, looked up): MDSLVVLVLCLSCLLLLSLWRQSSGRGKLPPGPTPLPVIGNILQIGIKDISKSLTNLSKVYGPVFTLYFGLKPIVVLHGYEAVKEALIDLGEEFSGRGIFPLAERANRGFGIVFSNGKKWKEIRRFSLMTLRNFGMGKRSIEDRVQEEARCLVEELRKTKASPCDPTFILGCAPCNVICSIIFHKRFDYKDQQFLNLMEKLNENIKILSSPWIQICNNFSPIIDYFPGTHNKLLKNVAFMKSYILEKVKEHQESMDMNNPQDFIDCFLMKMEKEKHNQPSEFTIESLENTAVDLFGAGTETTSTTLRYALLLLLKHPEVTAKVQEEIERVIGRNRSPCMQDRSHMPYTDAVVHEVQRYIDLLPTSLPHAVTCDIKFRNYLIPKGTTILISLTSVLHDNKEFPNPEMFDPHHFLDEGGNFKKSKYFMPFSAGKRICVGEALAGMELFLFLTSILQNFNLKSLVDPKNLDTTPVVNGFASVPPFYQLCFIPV
Take `COc1cc(O)c(C(=O)c2ccccc2)cc1S(=O)(=O)O`: the Potency result was “inactive”.

Consider `Oc1cccc(O)c1`, for which the Potency entry is “inactive”.

`COc1cc2c(c(OC)c1OC)-c1ccc(OC)c(=O)cc1[C@@H](NC(C)=O)CC2`: the Potency entry is “inactive”.

Regarding `c1ccc2[nH]c(-c3cscn3)nc2c1`, the Potency result was “inactive”.

As for `CC(O)COc1ccccc1` (stereo not drawn), the Potency result is “inactive”.

For `CN/C(=C\[N+](=O)[O-])NCCSCc1ccc(CN(C)C)o1`, the Potency entry was “inactive”.

For the compound `COCCOCCOC`, the Potency entry was “inactive”.

As to `NCCNc1cccc2ccccc12`, the Potency is 20 µM (active) and 31 µM (active) and 27.5 µM (active).

Turning to `Cc1c(N(C)C)c(=O)n(-c2ccccc2)n1C`, the Potency result was “inactive”.

Regarding `C1CNCCN1`, the Potency entry was “inactive”.

Consider `Cc1cnc(NC(=O)C2=C(O)c3ccccc3S(=O)(=O)N2C)s1`, for which the Potency was 7.98 µM (active) and 11.2 µM (active) and 12.3 µM (active).

Turning to `CCCCOC(=O)CCCCCCCCC(=O)OCCCC`, the Potency was 28.3 µM (active).

For the compound `NC(=O)OCC(COC(N)=O)c1ccccc1`, the Potency result was “inactive”.

Take `CC(=O)c1ccc(S(=O)(=O)NC(=O)NC2CCCCC2)cc1`: the Potency was 31.6 µM (active) and 31.7 µM (active) and 17.4 µM (active).

For the compound `Cc1cccc(Nc2cc(Cl)nc(SCC(=O)O)n2)c1C`, the Potency is 31.7 µM (active) and 29.2 µM (active) and 17.4 µM (active).

For `COC(=O)c1ccc(O)cc1`, the Potency result is “inactive”.

`CCN1CCCC1=O`: the Potency entry is “inactive”.

Turning to `O=C1OC(c2ccc(O)cc2)(c2ccc(O)cc2)c2ccccc21`, the Potency is 19.9 µM (active) and 20 µM (active) and 12.3 µM (active).

`N[C@@H](Cc1c[nH]c2ccc(O)cc12)C(=O)O`: the Potency was 27.5 µM (active) and 34.7 µM (active).

Take `O=c1c(-c2ccc(O)cc2)coc2cc(O)cc(O)c12`: the Potency was 55.5 µM (active) and 71 µM (active) and inactive.

Turning to `CC(C)CC(C)CC(O)CC(C)C` (stereo not drawn), the Potency result is “inactive”.

As for `COC1=CC(=O)C[C@@H](C)[C@]12Oc1c(Cl)c(OC)cc(OC)c1C2=O`, the Potency is 44.8 µM (active) and inactive.

Take `Nc1ccc(N=Nc2ccccc2)c(N)n1`: the Potency was 20.1 µM (active) and 28.3 µM (active) and 17.4 µM (active).

Turning to `CCCCCCCC(=O)OCC(O)CO` (stereo not drawn), the Potency result was “inactive”.

As to `C/C=C/c1ccc(O)c(OC)c1`, the Potency was 2.83 µM (active) and 20 µM (active) and 13.8 µM (active).

`CC(=O)OC/C=C(C)/C=C/C=C(C)/C=C/C1=C(C)CCCC1(C)C`: the Potency was 31 µM (active) and 31.7 µM (active) and 19.5 µM (active).

Regarding `C[C@]12CC[C@@H]3c4ccc(O)cc4C[C@@H](CCCCCCCCCS(=O)CCCC(F)(F)C(F)(F)F)[C@H]3[C@@H]1CC[C@@H]2O` (stereo partly drawn), the Potency is 2.83 µM (active) and 3.32 µM (active) and 2.75 µM (active).

Regarding `Nc1cccc(N)c1`, the Potency was 70.9 µM (active).

Take `CCCCCCCCCCCCCC(=O)OC(C)C`: the Potency result was “inactive”.
